High-throughput results from PubChem.
IDE exosite inh: displaces the probe from the exo-site of human IDE. z-score at 20 µM. P14735. purified IDE, FL-6b probe fluorescence polarization; active compounds read low. actives 6.3% (n = 17,000);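 active = z-score of -3 or lower, meaning strong loss of probe binding signal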;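 also: His-tagged human IDE residues 42-1019 made in E. coli with 30 nM FL-6b probe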
Target sequence (P14735 42-1019 limits assumed): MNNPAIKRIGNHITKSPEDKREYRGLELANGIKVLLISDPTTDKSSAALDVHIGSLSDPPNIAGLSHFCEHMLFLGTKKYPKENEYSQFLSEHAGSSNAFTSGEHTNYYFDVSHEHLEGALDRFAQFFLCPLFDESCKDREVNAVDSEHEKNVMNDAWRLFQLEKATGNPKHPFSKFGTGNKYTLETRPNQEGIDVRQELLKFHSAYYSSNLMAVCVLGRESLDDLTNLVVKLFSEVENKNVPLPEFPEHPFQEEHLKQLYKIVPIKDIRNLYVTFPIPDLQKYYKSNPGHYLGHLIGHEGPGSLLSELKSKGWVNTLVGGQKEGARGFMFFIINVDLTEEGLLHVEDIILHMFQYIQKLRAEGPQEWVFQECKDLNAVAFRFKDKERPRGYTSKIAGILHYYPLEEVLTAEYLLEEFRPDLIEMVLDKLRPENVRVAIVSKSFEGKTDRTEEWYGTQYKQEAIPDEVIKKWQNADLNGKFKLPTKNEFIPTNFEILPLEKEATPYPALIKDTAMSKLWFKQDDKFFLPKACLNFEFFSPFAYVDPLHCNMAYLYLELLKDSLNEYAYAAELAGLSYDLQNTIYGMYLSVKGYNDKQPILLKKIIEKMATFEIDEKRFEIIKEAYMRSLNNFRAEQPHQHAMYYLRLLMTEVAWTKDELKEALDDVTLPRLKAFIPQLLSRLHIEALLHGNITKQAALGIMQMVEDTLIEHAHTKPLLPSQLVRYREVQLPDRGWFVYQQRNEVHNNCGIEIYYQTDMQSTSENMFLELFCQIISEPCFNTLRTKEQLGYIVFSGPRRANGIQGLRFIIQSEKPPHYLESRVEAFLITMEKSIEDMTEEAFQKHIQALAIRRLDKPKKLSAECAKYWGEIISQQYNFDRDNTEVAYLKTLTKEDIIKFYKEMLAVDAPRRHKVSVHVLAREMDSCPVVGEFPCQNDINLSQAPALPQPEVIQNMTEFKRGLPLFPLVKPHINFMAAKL
The depositor's hits bear a star. The full list was thinned out, with hits kept by preference.

Results for CCCNC(=O)N1CC(=O)N2[C@H](CO)[C@H](c3ccc(-c4ccc(F)cc4)cc3)[C@H]2C1 ?
IDE exosite inh: 0.88

How did CC(C)(O)C#Cc1cccc(-c2nc(C(=O)O)cc3c2[C@@H](CCO)N(S(=O)C(C)(C)C)C3)c1 (some centres undefined) do in these assays?
IDE exosite inh: -0.5

What do the screens show for `O=C(NC[C@H]1N[C@H](CO)[C@@H]1c1ccc(-c2cncnc2)cc1)C1CCCCC1`?
IDE exosite inh: -0.6

What do the screens show for `N#C[C@@H]1[C@H](c2ccc(-c3cccnc3)cc2)[C@H](CO)N1C(=O)C1CCOCC1`?
IDE exosite inh: 0.95

How did Cc1ccccc1-c1ccc([C@H]2[C@@H](CO)N3CCCCN(C(=O)NC4CCCC4)C[C@H]23)cc1 do in these assays?
IDE exosite inh: -17*

Results for C/C=C/c1ccc([C@H]2[C@@H](CO)N(C(C)=O)[C@@H]2CN(CCC)C(C)=O)cc1 ?
IDE exosite inh: 1.9

What do the screens show for `Cc1cccc(S(=O)(=O)N2[C@@H]3CNC[C@H]2C3c2ccc(-c3ccncc3)cc2)c1` (some centres undefined)?
IDE exosite inh: 1.8

How did COCC(=O)N1[C@@H](CO)[C@@H]2c3ccccc3NC[C@@H]21 do in these assays?
IDE exosite inh: 2.8

What do the screens show for `COc1ccccc1NC(=O)N1CCCCN2[C@H](C1)[C@@H](c1ccc(C#Cc3ccccc3)cc1)[C@@H]2CO`?
IDE exosite inh: 2.6

Results for Cc1ccccc1-c1ccc([C@@H]2[C@@H](CO)N3C(=O)CN(C(=O)c4cccnc4)C[C@H]23)cc1 ?
IDE exosite inh: -3

Results for Cc1cccc(-c2ccc([C@@H]3[C@@H](CO)N4CCCCN(S(=O)(=O)c5ccccc5F)C[C@@H]34)cc2)c1 ?
IDE exosite inh: -27*

How did N#C[C@H]1[C@@H](c2ccc(C#CC3CCCCC3)cc2)[C@H](CO)N1C(=O)c1cccc(F)c1 do in these assays?
IDE exosite inh: 1.8

How did CCS(=O)(=O)N1CC(=O)N2[C@H](C1)[C@H](c1ccc(C#Cc3cccc(F)c3)cc1)[C@@H]2CO do in these assays?
IDE exosite inh: -5.4*

What do the screens show for `CO[C@H]1CN(C)C(=O)c2ccc(NC(=O)c3cc(C)on3)cc2OC[C@@H](C)NC[C@H]1C`?
IDE exosite inh: 1.1

How did CC(C)NC(=O)N1CCCCN2[C@H](C1)[C@H](c1ccc(C#C[C@@H](C)O)cc1)[C@@H]2CO do in these assays?
IDE exosite inh: 1.2

How did COC(=O)C[C@H]1CC[C@H]2[C@@H](COC[C@H](O)CN2S(=O)(=O)c2cn(C)cn2)O1 do in these assays?
IDE exosite inh: 1.5

How did CCCNC(=O)N1CC(=O)N2[C@H](CO)[C@H](c3ccc(-c4ccncc4)cc3)[C@@H]2C1 do in these assays?
IDE exosite inh: 0.13

Results for O=C(c1cccnc1)N1CC(=O)N2[C@@H](CO)[C@@H](c3ccc(/C=C/c4ccccc4)cc3)[C@@H]2C1 ?
IDE exosite inh: -8.6*

Results for C[C@@H]1CCCn2nncc2COCCNC1=O ?
IDE exosite inh: 0.29

Results for COc1ccc(C#Cc2ccc([C@H]3[C@@H](CO)N4C(=O)CN(C(=O)c5ccccc5)C[C@H]34)cc2)cc1 ?
IDE exosite inh: 2.2

What do the screens show for `COc1ccc(C(=O)Nc2ccc3c(c2)C(=O)N(C)[C@H]2CC[C@H](CC(=O)NCC4CC4)O[C@@H]2CO3)cc1`?
IDE exosite inh: -0.44

What do the screens show for `CN(C)C(=O)c1cccc(-c2ccc([C@H]3[C@@H](CO)N4CCCCN(C(=O)C5CCC5)C[C@@H]34)cc2)c1`?
IDE exosite inh: 2.9

What do the screens show for `Cc1noc(C)c1S(=O)(=O)Nc1ccc2c(c1)CC(=O)N([C@@H](C)CO)C[C@@H](C)[C@@H](CN(C)Cc1ccc(Oc3ccccc3)cc1)O2`?
IDE exosite inh: 0.55

What do the screens show for `COc1ccc2c3c(n(C)c2c1)[C@H](CO)N(C(=O)CN1CCOCC1)CC31CCN(C(=O)Nc2cccc(F)c2)CC1`?
IDE exosite inh: 0.14

Results for CCC(=O)N1CC(=O)N2[C@@H](CO)[C@H](c3ccc(C#Cc4cccc(F)c4)cc3)[C@@H]2C1 ?
IDE exosite inh: -0.85

Results for Cc1ccccc1-c1ccc([C@@H]2[C@@H](CO)N3C(=O)CN(C(=O)Cc4ccccn4)C[C@H]23)cc1 ?
IDE exosite inh: -5.8*

How did CCC(=O)N1C[C@@H](C)[C@@H](OC)CN(C)C(=O)c2cc(NC(=O)Nc3ccc(Cl)cc3)ccc2OC[C@@H]1C do in these assays?
IDE exosite inh: 0.051

How did CCC(=O)NC[C@@H]1[C@H](c2ccccc2)[C@H](CO)N1C(=O)C1CCC1 do in these assays?
IDE exosite inh: 3

Results for CCCNC(=O)N1CC(=O)N2[C@H](C1)[C@H](c1ccc(-c3cccc(C)c3)cc1)[C@@H]2CO ?
IDE exosite inh: -14*

Results for O=C(Cc1ccccn1)N1CC(=O)N2[C@@H](CO)[C@@H](c3ccc(C#CC4CC4)cc3)[C@@H]2C1 ?
IDE exosite inh: 0.96
